The full list was thinned out, with hits kept by preference.
Shiga toxin inh – Shiga toxin inhibition; inhibition, % at 38.7 µM; Vero cells, Shiga toxin protein synthesis inhibition reporter; 290,000 tested, 9.2% active; in the data active = inhibition mostly above about 28%, no sharp cut-off; inactive = mostly below about 43%; also: 0% is about no effect
MARV entry inh – blocks Marburg virus binding to or entry into cells. Potency, µM (titrated, usually from 37.8 µM), inactives show at the highest dose activity change, negative = inhibition, most hits filed as inhibitors. 300,000 tested, 1.8% active. Marburg virus pseudotyped entry inhibition, cell reporter. AID 540276; calls by dose curve; tested in HEK293 cells; also: potency is read from the fitted curve at half-maximal effect; % is scaled to controls: 0 for no effect and ±100 for the full control effect
Vaccinia mCherry – inhibitors of vaccinia virus infection (mCherry reporter signal). Vaccinia virus mCherry reporter infection, fluorescence. Potency, µM (series often up to 36.5 µM), inactives show at the highest dose activity change, negative = inhibition, most hits filed as inhibitors. 310,000 tested, 0.63% active. AID 720579; calls by dose curve; tested in A549 cells; also: potency is read from the fitted curve at half-maximal effect; % is scaled to controls: 0 for no effect and ±100 for the full control effect; nearly all actives have a fitted effect of over 35% in size
LASV entry inh – Lassa virus entry inhibition. Lassa virus pseudotype entry inhibition, cell reporter. 300,000 tested, 1.2% active. AID 540256. Potency, µM (series often up to 37.9 µM), inactives show at the highest dose activity change, negative = inhibition, hits mostly inhibitors; calls by dose curve; tested in HEK293 cells; also: potency is read from the fitted curve at half-maximal effect; % is scaled to controls: 0 for no effect and ±100 for the full control effect; nearly all actives have a fitted effect of over 50% in size
Vaccinia Venus – vaccinia inhibition (Venus reporter); AID 720580; Potency, µM (top dose mostly 36.5 µM), for the others: top-dose activity change, negative = inhibition, actives largely listed as inhibitors; Vaccinia virus Venus reporter expression, fluorescence; 330,000 tested, 0.46% active; calls by dose curve; tested in A549 cells; also: potency is read from the fitted curve at half-maximal effect; % is scaled to controls: 0 for no effect and ±100 for the full control effect; nearly all actives have a fitted effect of over 30% in size
CHX counter – counter-screen hit for Shiga toxin inhibitors, cycloheximide | cell reporter, cycloheximide protein synthesis inhibition counterscreen | max response, % | 300,000 tested, 12% active; in the data active = max response mostly above about 13%, no sharp cut-off; inactive = mostly below about 14%; also: read at 38.3 µM for the half of the compounds with a filed dose; 0% is about no effect
Active calls of the source: *; i = inactive; u = inconclusive; x = not tested or not shown; [ ] = another dose, or the depositor's remark.

SMILES	Shiga toxin inh	MARV entry inh	Vaccinia mCherry	LASV entry inh	Vaccinia Venus	CHX counter
CCCN1C(=O)SC(CC(=O)Nc2ccccc2C)C1=O (centres undefined)	-5	-7%	x	-3%	-20%	1
CCCC(=O)Nc1nnc(SCC)s1	38*	3%	-10%	11%	-11%	19*
CCCN1CCCc2cc(CN(CCCN3CCOCC3)C(=O)Nc3ccc(CC)cc3)ccc21	x	x	i	u	-21%	x
c1ccc(-c2nc(N3CCN(c4ccccc4)CC3)nc(-n3ccnc3)n2)cc1	-32	u	x	u	x	-7
COc1ccc(CCNC(=O)c2ccc3c(c2)sc2nc(-c4ccccc4)cn23)cc1OC	x	x	-21%	-7%[46.1 µM]	-13%	x
Cc1ccn2c(-c3csc(NCc4ccco4)n3)c(C)nc2c1	55	0%	x	0%	x	2
CC(C)c1ccc(N=Cc2c(O)c3ccccc3oc2=O)cc1	64*	x	x	x	x	60*
CCCC(=O)Nc1ccc(-c2nc3ncccc3o2)cc1	175	x	x	x	x	20*
Cc1cc(NS(=O)(=O)c2ccc(NC(=O)c3ccc([N+](=O)[O-])s3)cc2)nc(C)n1	x	-20%	u	2%	u	x
O=C(CSc1nncc2ccccc12)N1CCCCC1	40	1%[46.1 µM]	-5%	16%[46.1 µM]	-13%	45*
CCC(=O)N1CCc2cc(Br)cc(S(=O)(=O)N3CCCC(C(=O)NCc4ccccc4)C3)c21 (centres undefined)	x	6%[46.1 µM]	-2%	-8%[46.1 µM]	-12%	x
Cc1ccc(S(=O)(=O)Nc2nc3ccccc3s2)cc1	-11	-3%	x	u	x	-4
CC(=O)N1c2ccc(C)cc2C(c2ccccc2)CC1C (centres undefined)	-4	6.3µM*	u	u	-22%	2
CCOc1ccc(Nc2nc3ccccc3n2C)cc1	x	13%	i	-1%	-27%	x
N=c1ccn2c(n1)O[C@H]1[C@H](O)[C@@H](CO)O[C@H]12	0	u	x	u	x	-1
CC(C)c1ccc(NC(=O)C(=O)C2C(=O)Nc3ccccc32)cc1 (centres undefined)	-5	x	i	x	-29%	9
FC(F)(F)c1ccc(N/N=C/c2cccnc2)nc1	71*	14%[46.1 µM]	u	1%	u	41*
CCc1ccccc1N1CC(c2nc3ccccc3n2Cc2cccc(C)c2)CC1=O (centres undefined)	x	-29%[46.1 µM]	-19%	-29%[46.1 µM]	-19%	x
CN(C)c1ccc(N/C=C/C(=O)c2ccco2)cc1	91*	3.7µM*	-12%	u	-7%	49*
Cn1cc(Cl)c(C(=O)OCC(=O)Nc2nc(-c3ccc(Br)cc3)cs2)n1	65*	u	-15%	-29%	-15%	22*
O=C(O)/C=C/C(=O)NCCC1=CCCCC1	-11	x	-27%	x	-7%	-1
COc1ccc(-c2noc(N3CCC(C(=O)Nc4cccc(OC)c4)CC3)n2)cc1	25*	x	u	x	-30%	11*
CC1CCC(O)C/C1=C\C=C1/CCCC2(C)C1CCC2C(C)/C=C/C(C)C(C)C (centres undefined)	4	x	x	x	x	13
Cc1ccsc1/C=N/NC(=O)c1sccc1C	95*	u	x	u	-15%	53*
O=C(Nc1ccc(Br)cc1)c1cnccn1	117	13%	-9%	7%	-15%	32*
SMILES	Shiga toxin inh	MARV entry inh	Vaccinia mCherry	LASV entry inh	Vaccinia Venus	CHX counter
CCOC(=O)c1c(C)[nH]c(C(=O)OCC(=O)NC(C)(C)C)c1C	10	-6%[46.1 µM]	-12%	u	-11%	23*
O=C(COc1ccccc1F)NCCc1ccc2c(c1)OCCO2	x	u	-6%	13%[46.1 µM]	-10%	x
O=C(Nc1nc2ccccc2s1)c1ccc(F)cc1	82*	x	5%	x	-20%	32*
CC(=O)Nc1ccc(C2=NNC(=NCC3CCCO3)SC2)cc1 (centres undefined)	60	-4%	i	10%	-6%	-1
Cc1ccc(C(=O)c2c[nH]cc2-c2ccccc2)cc1	-32	-2%	x	21%	x	17*
CSc1ccccc1OCc1cc(C(=O)NCCCn2nc(C)cc2C)no1	30	0%	-16%	-4%	-22%	4
O=C(CCc1ccccc1)NCCSCc1c(F)cccc1Cl	14	4%	i	-7%	-12%	23*
COc1ccc(Br)c(C(=O)NNC(=O)c2ccc(NS(=O)(=O)c3cccs3)cc2)c1	x	u	-11%	-2%	-10%	x
O=C(N/N=C\c1cc2c(cc1[N+](=O)[O-])OCO2)c1cccs1	20	u	i	28%[46.1 µM]	-7%	8
CN1CCC(Oc2ccccc2Sc2ccc(C(F)(F)F)cc2)CC1	-17	u	x	12µM*	x	-7
CCCNC(=O)c1ccc(Cn2c(SCC(=O)NC(C)C)nc3ccccc3c2=O)cc1	x	x	1%	-1%[46.1 µM]	-5%	x
COc1ccccc1C(=O)OCC(=O)Nc1ccc(OC(F)F)cc1	93*	24%	x	18%	-25%	21*
Cc1csc(NC(=O)CCN2C(=O)c3ccccc3S2(=O)=O)n1	55*	-1%	i	7%	-4%	16
CCN(C(=O)CSc1nncn1-c1ccccc1)C1CCS(=O)(=O)C1 (centres undefined)	x	-12%	-14%	4%[46.1 µM]	-9%	x
O=C(O)c1cccc(S(=O)(=O)Nc2ccccc2C(=O)NCCc2ccccc2)c1	46*	u	i	4%[46.1 µM]	0%	29*
Cc1ccc2[nH]c3c(NCCCN4CCCC4=O)ncnc3c2c1	71*	6%	-16%	21%	-14%	31*
CCN(CC)S(=O)(=O)c1ccc(N2CCCCC2)c(C(=O)Nc2ccccc2N2CCOCC2)c1	-15	5.6µM*	-1%	10µM*	3%	-3
O=C(CSc1nnc(NC(=O)c2ccc(F)cc2)s1)NC1CCCC1	4	3%[46.1 µM]	i	9%[46.1 µM]	6%	1
Clc1cccc(/C=N/Nc2nnc(Cl)c3ccccc23)c1	62*	16%	i	0%	6%	19
COc1ccc(NC(=S)NNc2ccc(C(=O)O)cc2)cc1	38	u	-9%	16%[46.1 µM]	0%	42*
Cc1cc(C)c(N=Cc2c(O)c3ccccc3oc2=O)c(C)c1	x	0%	i	24%	-14%	15*
COC(=O)c1ccc(CN2C(=O)[C@]3(OCCC=C[C@@H]3C)c3c(Br)cccc32)cc1	x	-7%[14.2 µM]	x	x	x	x
CCN1CCN(C(=O)c2ccc(-c3nc4ccccc4s3)s2)CC1	103*	x	-22%	x	-20%	42*
CC(C)n1cnc2c(Nc3ccc(F)c(Cl)c3)nc(NCCO)nc21	15	x	10µM*	x	u	-2
Cc1ccsc1CNCc1cc(Cl)ccc1O	x	x	-10%	x	-25%	x
O=c1c2cc(NC(=S)N3CCCC3)ccc2nc2n1CCCCC2	-10	-12%[46.1 µM]	-14%	1%[46.1 µM]	-12%	-2
Cc1cc(C=C(C#N)C#N)c(C)n1-c1ccccc1	108*	16%	3%	16%	-3%	22*
O=C(N/N=C/C(Br)=C\c1ccccc1)c1cccs1	79*	u	-20%	u	-19%	74*

From PubChem BioAssay
